From PubChem BioAssay
Compounds with a hit are over-represented: about 6.8% of the library has one in this group of screens.
MK inhibit: inhibitors of Streptococcus pneumoniae mevalonate kinase. purified MK, PK/LDH-coupled NADH absorbance 340 nm. inhibition, % at 10 µM. actives 0.48% (n = 65,000). AID 555;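 active = ranked among the strongest by inhibition in the single 10 µM screen, a fixed top-ranked set picked for dose follow-up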
DPM-DC inhibit: inhibitors of Streptococcus pneumoniae diphosphomevalonate decarboxylase | purified DPM-DC, PK/LDH coupled NADH fluorescence | calls only at 10 µM | actives 0.49% (n = 65,000);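 active = the 320 compounds with the highest percent inhibition in the single-dose primary screen, excluding strongly autofluorescent ones, cut at about 32% in these data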;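 note: kinetic rate of NADH fluorescence loss reporting ADP formed by the decarboxylase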
NADH coupling: inhibitors of enzymes used to reach an NAD/NADH endpoint. coupled PK/LDH NADH assays, four targets. AID 774. actives 0.02% (n = 65,000). IC50, µM (titrated, usually from 10 µM), inactives show at the top dose inhibition;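 active = single-dose screening hits from any of four coupled enzyme assays that gave an IC50 when retested across doses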;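 note: the DPM-DC format reads NADH fluorescence rather than 340 nm absorbance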
Abs 340nm: compound absorbs light at 340 nm. compound absorbance at 340 nm, fold over control. fold change at 10 µM. 65,000 tested, under 10 active. AID 708;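 active = at 10 µM dose, initial 340 nm absorbance at least 2 fold that of control wells; inactive = change under 2 fold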;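 note: initial absorbance extrapolated from kinetic A340 decline of NADH oxidation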
Autofluor 339: intrinsic fluorescence of library compounds, ex339/em460 – biochemical, MLSMR library, data from DPM-DC assay, artefact control, profiling panel; compound autofluorescence, ex339/em460 nm, NADH buffer; stronger effect = higher value; 1 = no-compound wells, NADH background; fluorescence fold increase at 10 µM; actives 5.5% (n = 65,000); AID 709;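 active = at 10 µM, mean starting fluorescence two-fold or more over control wells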;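 note: signal is the first read of a kinetic run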
PMK inhibit: blocks S. pneumoniae phosphomevalonate kinase | purified PMK, PK/LDH-coupled NADH absorbance 340 nm | inhibition, % at 10 µM | actives 0.49% (n = 65,000) | AID 539;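 active = top-ranked compounds by inhibition in the single 10 µM screen, taking a fixed number of the strongest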;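 note: 0% = full reaction with DMSO carrier and 100% = background rate without enzyme reaction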
* hit, by the source's call; i = inactive; . = no result shown; + = active, no number; ! = not active in a repeat.

SMILES | MK inhibit | DPM-DC inhibit | NADH coupling | Abs 340nm | Autofluor 339 | PMK inhibit
CC1CN(C2CCN(C(=O)c3ccccc3Cl)CC2)CC(C)O1 (centres undefined) | 41* | i | 15% | 1 | 1.1 | 4
Nc1cc(N)cc(-c2nc3ccccc3[nH]2)c1 | 7 | + | 17% | 1 | 2.2* | 10
CCc1nc(-c2cc3ccc(C)cc3[nH]c2=O)no1 | 7 | . | 10% | 1.1 | 4.5* | 13
Cc1cc(=O)oc2cc(OCC(=O)N3c4ccccc4CC3C)ccc12 (centres undefined) | 0 | i | 7% | 1.1 | 1.9 | 14
COc1cc2c(N3CCOCC3)cc(O)c(CC(=O)Nc3ccccc3)c2cc1OC | 5 | . | 4% | 1 | 3.1* | 10
COC(=O)c1sc2nc(-c3ccco3)ccc2c1N | 18 | + | 24% | 1.2 | 2.9* | 0
CCn1c(=O)c2cc(C(=O)N3CCOCC3)sc2c2ccccc21 | 6 | . | 5% | 1.1 | 2.1* | 3
Cc1ccc(OCCCN(C)C)c(Br)c1 | 45* | i | 19% | 1.1 | 1.1 | 13
CCCC(=O)Nc1ccccc1-c1nnc(SC)[nH]c1=O | 10 | i | 4% | 1.1 | 1.1 | 3
COc1ccc(N(CC(=O)O)S(=O)(=O)c2cccnc2)cc1 | 15 | i | 9% | 1 | 1.1 | 11
Cc1cc2oc(=O)cc(C)c2cc1NC(=O)CCC(=O)O | 9 | i | 11% | 0.99 | 2.5* | 5
COc1cccc(C(=O)Nc2nnc(-c3ccc(Cl)cc3)o2)c1 | 0 | i | 5% | 1.1 | 1.3 | 6
CCCCNC(=O)c1cc2c(=O)n3cccc(C)c3nc2n(CCN2CCOCC2)c1=N | 4 | . | 3% | 1.1 | 3.8* | 1
Cc1cc(C)n2ncc(C(=O)NCc3cccnc3)c2n1 | 9 | i | 7% | 1 | 3.6* | 8
N/C(CCN1CCCCC1)=N/O | 8 | i | 5% | 0.99 | 1 | 7
CCOC(=O)C1CCCN(c2ncnc3c2[nH]c2cccc(OC)c23)C1 (centres undefined) | 4 | . | 8% | 1.1 | 3.7* | 12
COC(=O)c1ccc(OCC(=O)Nc2nn(-c3ccccc3)nc2C(N)=O)cc1 | 14 | i | 15% | 1 | 2.2* | 12
CCOC(=O)c1snc(C(=O)NC2CCCCC2)c1N | 8 | i | 3% | 1 | 2* | 0
N#Cc1nc(-c2ccc(F)cc2)oc1N1CCCC1 | 2 | . | 7% | 1.1 | 2.4* | 12
CCn1cc(C(=O)NCc2ccc3c(c2)OCO3)c(=O)c2cc(F)c(N3CCN(C)CC3)cc21 | 7 | i | 11% | 1.1 | 2.2* | 2
CN(C)CCNc1oc(-c2ccccc2F)nc1C#N | 4 | . | 4% | 1 | 2.5* | 13
O=S(=O)(c1cccc(-c2cn3cc(Cl)ccc3n2)c1)N1CCOCC1 | 0 | i | 4% | 1.1 | 1.9 | 11
CCN(CC)S(=O)(=O)c1ccc2c3c(cccc13)C(=O)N2 | 0 | . | 6% | 1.1 | 2.2* | 11
c1ccc(CC2CCN(c3nc4ccccc4n4nnnc34)CC2)cc1 | 0 | i | 3% | 1.1 | 2.6* | 10
O=C(CSc1nnc(-c2cccs2)o1)OCc1ccccc1 | 2 | i | 3% | 0.98 | 1.1 | 8
SMILES | MK inhibit | DPM-DC inhibit | NADH coupling | Abs 340nm | Autofluor 339 | PMK inhibit
c1coc(C2Nc3ccccc3-c3nc4ccccc4n32)c1 (centres undefined) | 1 | . | 6% | 1.1 | 2.3* | 11
Clc1ccccc1OCCN1CCCCC1 | 41* | i | 17% | 1.1 | 1.1 | 11
O=C1C(=O)N(CCCn2ccnc2)C(c2cccnc2)/C1=C(/O)c1ccccc1 (centres undefined) | 6 | i | 8% | 1.1 | 1 | 19
Cc1cccc(-c2c3c(=O)n(C)c(=O)n(C)c3cn2-c2ccc(O)cc2)c1 | 10 | i | 7% | 1 | 2.1* | 4
CCN(CC)c1nc(N)c2c(N)n(-c3ccccc3C)c(=S)c(C#N)c2c1C#N | 4 | i | 8% | 1 | 1.8 | 16
CCCCOc1ccc(-c2nnc(-c3ccncc3)o2)cc1 | 10 | i | 14% | 1 | 3* | 15
C=CCOC(=O)COc1ccc2c(C)c(C)c(=O)oc2c1 | 6 | . | 7% | 1.1 | 2.1* | 8
CCCC(=O)N(Cc1cc2cc(C)ccc2[nH]c1=O)c1ccccc1OC | 3 | i | 2% | 1.1 | 1.3 | 3
CCCOC(=O)C1=C(C)NC2=C(C(=O)CC(C)(C)C2)C1c1ccc(N(C)C)cc1 (centres undefined) | 0 | i | 1% | 1.1 | 1.1 | 0
COC(=O)c1[nH]c2cccc(OC)c2c1NC(=O)CN1CCN(c2cccc(OC)c2)C(C)C1 (centres undefined) | 4 | i | 13% | 1.1 | 3* | 10
Cc1ccc(Cl)cc1N1CCN(Cc2nnnn2C2CCCCC2)CC1 | 0 | i | 8% | 1 | 1.1 | 25*
CN(C)S(=O)(=O)c1cccc(CSc2cccc[n+]2[O-])c1 | 0 | i | 0% | 1 | 1.1 | 0
C=CCOC(=O)COc1ccc2c(C)c(CC)c(=O)oc2c1 | 11 | . | 9% | 1.1 | 3.9* | 7
CCCc1cc(-c2[nH]ncc2-c2ccc3c(c2)OCCCO3)c(O)cc1O | 5 | i | 4% | 1 | 1.1 | 7
CC1(C)Cc2c(C#N)c(NCCCO)nc(-c3ccccc3)c2CO1 | 7 | . | 7% | 1.1 | 2.1* | 6
COc1cccc(-c2cc(C(=O)Nc3cc(C)n(Cc4ccc(Cl)cc4)n3)no2)c1 | 1 | i | 2% | 0.99 | 1.1 | 8
O=C(COC(=O)CCc1c[nH]c(=O)[nH]1)Nc1ccccc1 | 0 | i | 11% | 0.97 | 1 | 25*
COc1ccc(N2CCN(c3ccc(N)cc3C#N)CC2)cc1 | 3 | i | 6% | 1 | 1.5 | 15
CCCc1oc2c(c(=O)c1CC)C(=O)CC(C)(C)C2 | 4 | i | 2% | 1 | 1.1 | 1
COc1ccc(N=c2oc3cc(O)ccc3cc2C(=O)NCC2CCCO2)cc1 (centres undefined) | 14 | i | 18% | 1 | 2.9* | 14
COC(=O)c1[nH]c2cc(OC)ccc2c1NC(=O)CCN1CCN(Cc2ccc3c(c2)OCO3)CC1 | 5 | i | 4% | 1.1 | 1.4 | 6
O=C(c1nc2nc(-c3ccccc3)cc(C(F)(F)F)n2n1)N1CCOCC1 | 0 | i | 10% | 1.1 | 1.5 | 20
Cc1ccc(N2C(=O)CSC2c2cccnc2)cc1F (centres undefined) | 0 | i | 5% | 1 | 1.1 | 14
CC(C)(C)S(=O)(=O)c1ccc2nc3c(n2c1)CCCC3 | 15 | . | 15% | 1 | 3.9* | 14
